We go through 8 compounds from PubChem BioAssay (NCI).

This is part of a sample that, as a whole, favours compounds with a hit. Of some 83,000 tested, about 20% had one in any assay.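 Single-dose data. Exposure time 48 hours. Values below 10 considered active.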 Values without a mark were called inactive. Calls of active or inactive are those of the source.

Holding throughout (test): NCI-60 one-dose screen, 48 h (100 = growth as untreated, 0 = no growth, -100 = all killed)
For one assay, the system named is HCT-15 colon. The following applies: 10 µM unless noted.
The subject of a further assay is HT29 colon. The following applies: 10 µM unless noted.
The next assay deals with SNB-75 CNS. As to conditions: 10 µM unless noted.
For another assay, the system named is SNB-19 CNS. As to conditions: 10 µM unless noted.
The next assay deals with U251 CNS. As to conditions: 10 µM unless noted.
The next assay concerns PC-3 prostate. As to conditions: 10 µM unless noted.
The test system of another assay is SK-MEL-5 melanoma. The following applies: 10 µM unless noted.
The test system of the next assay is UACC-62 melanoma. The following applies: 10 µM unless noted.
A further assay deals with LOX IMVI melanoma. As to conditions: 10 µM unless noted.
The subject of a further assay is SK-MEL-28 melanoma. As to conditions: 10 µM unless noted.
For the next assay, the system named is SK-MEL-2 melanoma. The following applies: 10 µM unless noted.
For the next assay, the system named is EKVX NSCLC. As to conditions: 10 µM.
A further assay has as its system SN12C renal. As to conditions: 10 µM unless noted.
The subject of a further assay is UO-31 renal. The following applies: 10 µM unless noted.
For a further assay, the system named is TK-10 renal. The following applies: 10 µM unless noted.
The subject of a further assay is ACHN renal. The following applies: 10 µM unless noted.
Another assay deals with CCRF-CEM leukemia. As to conditions: 10 µM.
Another assay concerns MOLT-4 leukemia. The following applies: 10 µM unless noted.
Another assay relates to A498 renal. The following applies: 10 µM unless noted.

Take `Oc1ccc(N=Nc2ccc(N=Nc3ccccc3)cc2)cc1`: the growth with HCT-15 colon is 40.7%; in the assay with HT29 colon, 53.4%; in the assay with SNB-75 CNS, 87.1%; in the assay on SNB-19 CNS, 58.4%; in the assay with U251 CNS, 51.6%; with PC-3 prostate it was 43.1%. For the same compound, the growth in the assay on SK-MEL-5 melanoma is 39.1%; in the assay on UACC-62 melanoma, 1.15% (active); in the assay on LOX IMVI melanoma it was 6.08% (active); in the assay with SK-MEL-28 melanoma, 54.4%; in the assay with SK-MEL-2 melanoma, 47.3%; in the assay on EKVX NSCLC, 39.8%. Further, the growth in the assay on SN12C renal is 57.1%; in the assay with UO-31 renal it was 15.8%; with TK-10 renal it was 48.5%; in the assay with ACHN renal, 30.8%; with CCRF-CEM leukemia, 6.69% (active); with MOLT-4 leukemia, 4.57% (active).

`O=C(O)c1ccc(-c2nn(-c3ccc(C(=O)O)cc3)cc2CNc2ccc(Br)cc2)cc1`: the growth with HCT-15 colon was 100%; in the assay with HT29 colon, 99%; with SNB-75 CNS it was 97.6%; in the assay on SNB-19 CNS, 105%; in the assay on U251 CNS, 106%; in the assay on PC-3 prostate, 101%. Besides, the growth is 103% in the assay with SK-MEL-5 melanoma; 97.6% in the assay on UACC-62 melanoma; 102% in the assay on LOX IMVI melanoma; 103% with SK-MEL-28 melanoma; 94.4% with SK-MEL-2 melanoma; 101% in the assay with EKVX NSCLC. Moreover, the growth with SN12C renal is 111%; with UO-31 renal, 87.7%; in the assay on TK-10 renal, 98.4%; with ACHN renal it was 102%; in the assay on CCRF-CEM leukemia, 101%; with MOLT-4 leukemia, 118%.

As for `Cc1nnc(-c2cc3c(ccc4ccccc43)oc2=O)c2cn(-c3ccc(Cl)cc3)nc12`, the growth is 87.4% in the assay with HCT-15 colon; 95.4% with HT29 colon; 82.4% with SNB-75 CNS; 96.4% in the assay with SNB-19 CNS; 87.1% in the assay on U251 CNS; 88.6% in the assay on PC-3 prostate. Moreover, the growth was 96% in the assay on SK-MEL-5 melanoma; 90.9% in the assay on UACC-62 melanoma; 79.9% in the assay on LOX IMVI melanoma; 118% in the assay with SK-MEL-28 melanoma; 95.4% in the assay with SK-MEL-2 melanoma; 84% with EKVX NSCLC. In addition, the growth with SN12C renal was 99.5%; with UO-31 renal, 66.2%; in the assay with TK-10 renal, 151%; in the assay with ACHN renal it was 97.5%; in the assay on A498 renal, 103%; in the assay with CCRF-CEM leukemia, 74.1%. For the same compound, the growth in the assay on MOLT-4 leukemia is 75.4%.

Take `CCCCN(CCCC)CC(O)CN(CC)CC` (centres undefined): the growth in the assay with HCT-15 colon is 104%; in the assay with HT29 colon it was 88%; with SNB-75 CNS, 87.3%; in the assay on SNB-19 CNS, 105%; in the assay with U251 CNS, 102%; in the assay on PC-3 prostate, 97.7%. Besides, the growth in the assay with SK-MEL-5 melanoma was 96.2%; in the assay with UACC-62 melanoma it was 105%; with LOX IMVI melanoma, 96.1%; with SK-MEL-28 melanoma, 109%; with SK-MEL-2 melanoma, 91.5%; in the assay with EKVX NSCLC, 107%. Moreover, the growth was 96.4% with SN12C renal; 72.8% in the assay with UO-31 renal; 92.7% in the assay with TK-10 renal; 102% in the assay on ACHN renal; 111% in the assay on A498 renal; 104% in the assay on CCRF-CEM leukemia. The growth with MOLT-4 leukemia was 96%.

As to `COc1ccc(CN2C(=O)/C(=C\C(=O)c3ccc(OCCN4CCCCC4)cc3)c3ccccc32)cc1`, the growth in the assay with HCT-15 colon was 7.62% (active); in the assay with HT29 colon it was 8.95% (active); in the assay on SNB-75 CNS, 83.8%; with SNB-19 CNS it was 84%; with U251 CNS it was 80%; with PC-3 prostate, 81.4%. Also, the growth is 90.9% with SK-MEL-5 melanoma; 73.5% with UACC-62 melanoma; 8.81% (active) in the assay with LOX IMVI melanoma; 91.5% in the assay on SK-MEL-28 melanoma; 97.4% with SK-MEL-2 melanoma; 87.6% with EKVX NSCLC. Further, the growth in the assay with SN12C renal is 26.3%; in the assay with UO-31 renal it was 39.3%; in the assay with TK-10 renal it was 113%; in the assay with ACHN renal, 48.7%; in the assay on A498 renal, 88.4%; with CCRF-CEM leukemia, 8.94% (active). Also, the growth in the assay on MOLT-4 leukemia is 3.78% (active).

On to `N=C(N)N=Nc1ccc(NN=C(N)N)cc1`, for which the growth is 102% in the assay with HCT-15 colon; 91.1% in the assay on HT29 colon; 76.4% in the assay with SNB-75 CNS; 94.2% in the assay on SNB-19 CNS; 91.8% with U251 CNS; 45.9% in the assay with PC-3 prostate. In addition, the growth was 94% in the assay on SK-MEL-5 melanoma; 90.8% in the assay on UACC-62 melanoma; 96.4% with LOX IMVI melanoma; 103% in the assay on SK-MEL-28 melanoma; 105% with SK-MEL-2 melanoma; 36.3% in the assay with EKVX NSCLC. Moreover, the growth in the assay with SN12C renal is 89%; with UO-31 renal it was 53.6%; with TK-10 renal it was 103%; in the assay with ACHN renal, 88.2%; in the assay with CCRF-CEM leukemia, 96.3%; in the assay on MOLT-4 leukemia it was 105%.

Turning to `c1ccc(-c2cn3ccnc3c(-c3ccc4ncn(C5CCCCC5)c4c3)n2)cc1`, the growth in the assay with HCT-15 colon was 48.4%; in the assay on HT29 colon, 51.7%; in the assay on SNB-75 CNS, 55.6%; in the assay with SNB-19 CNS, 77.1%; with U251 CNS, 62.7%; with PC-3 prostate, 7.96% (active). Moreover, the growth in the assay on SK-MEL-5 melanoma is 63.5%; in the assay on UACC-62 melanoma it was 34.4%; in the assay with LOX IMVI melanoma it was 60.4%; in the assay with SK-MEL-28 melanoma, 82%; with SK-MEL-2 melanoma, 83.5%; in the assay on EKVX NSCLC, 75.8%. Moreover, the growth in the assay with SN12C renal was 71.2%; in the assay with UO-31 renal, 44.8%; with TK-10 renal, 97.7%; in the assay on ACHN renal, 64.1%; in the assay with A498 renal it was 73.9%; in the assay on CCRF-CEM leukemia, 18.7%. For the same compound, in the assay with MOLT-4 leukemia, the growth is 32.3%.

As to `COc1ccc2c(c1)/C(=C1/S/C(=N/c3nnc(C)s3)NC1=O)C(=O)N2Cc1ccc(Br)cc1`, the growth in the assay on HCT-15 colon was 27.5%; with HT29 colon, 35.4%; with SNB-75 CNS, 45.7%; in the assay with SNB-19 CNS, 24.7%; in the assay with U251 CNS, 14.3%; with PC-3 prostate it was 21.9%. The growth in the assay on SK-MEL-5 melanoma was 36.3%; in the assay with UACC-62 melanoma, 32.9%; with LOX IMVI melanoma, 32.1%; with SK-MEL-28 melanoma, 32.6%; in the assay with SK-MEL-2 melanoma, 25.6%; in the assay with EKVX NSCLC it was 31.8%. In addition, the growth in the assay with SN12C renal was 43.4%; in the assay with UO-31 renal it was 42.6%; with TK-10 renal, 35%; with ACHN renal, 36.2%; in the assay on A498 renal it was 4.62% (active); in the assay with CCRF-CEM leukemia it was 21.2%. The growth in the assay on MOLT-4 leukemia was 20.7%.
